From PubChem BioAssay
D3 antag = antagonists of human D3 dopamine receptor | D3R cells, DiscoveRx beta-arrestin luminescence, antagonist mode; active compounds read low | max response, negative = inhibition, % | 360,000 tested, 2.5% active | AID 652054; in the data active means max response below about -50%; inconclusive means no clear call, values can overlap the other calls; further: on the % scale 0 is the no-effect control and ±100 the full control effect
Target sequence (P35462 whole entry, looked up): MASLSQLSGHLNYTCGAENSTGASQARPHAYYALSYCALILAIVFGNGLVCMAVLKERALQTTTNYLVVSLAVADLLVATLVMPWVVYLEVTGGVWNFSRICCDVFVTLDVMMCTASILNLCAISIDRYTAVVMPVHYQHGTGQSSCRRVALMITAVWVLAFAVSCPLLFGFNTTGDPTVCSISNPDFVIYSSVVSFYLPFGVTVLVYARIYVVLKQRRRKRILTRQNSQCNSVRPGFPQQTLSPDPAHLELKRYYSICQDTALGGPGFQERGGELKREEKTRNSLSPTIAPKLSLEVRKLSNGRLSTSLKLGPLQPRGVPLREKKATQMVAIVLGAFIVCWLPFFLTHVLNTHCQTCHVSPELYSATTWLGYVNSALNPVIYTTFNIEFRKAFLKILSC
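Cells expressing the human receptor were seeded at 1500 cells/well, incubated overnight at 37 degrees C in 5% CO2, then exposed to library compounds with dopamine controls for 90 minutes at 37 degrees C before luminescent detection.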
TDP1 cell noCPT = qHTS for Inhibitors of human tyrosyl-DNA phosphodiesterase 1 (TDP1): qHTS in cells in absence of CPT; DT40 Tdp1-/- hTDP1 cells, no CPT, ATP luminescence, 48 h; Potency, µM (doses to about 46.2 µM), without a hit: top-dose activity change, negative = growth inhibition, hits mostly inhibitors; 420,000 tested, 15% active; AID 686978, 2013; further: potency means the concentration at half of the fitted maximal effect; on the % scale 0 is the no-effect control and ±100 the full control effect; nearly all actives have a fitted effect of over 55% in size
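Readout: luminescence from CellTiter-Glo after 30 min in the dark at RT. Cells: DT40 Tdp1-/- with stable hTDP1, 400/well. Exposure: compounds alone, ≥48 hr, 37 °C.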
DRD3 agonist = activates the human D3 dopamine receptor; P35462; D3R DiscoveRx beta-arrestin cells, luminescence, 90 min; max activation, %; 410,000 tested, 0.58% active; AID 652048; in the data active means max activation above about 30%; further: 0% is about no effect
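Agonist mode: compounds and dopamine controls were applied to plated cells for 90 min at 37 degrees C after an overnight attachment at 1500 cells/well. Luminescent read-out followed 30 - 60 minutes at room temperature with DiscoveRx detection reagent.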
ClpP mod = qHTS Assay for Activators of ClpP. purified B. subtilis ClpP, FRET peptide cleavage, 20 min. Potency, µM (series often up to 57.5 µM), for inactives: at the top dose activity change, negative = active. AID 651965, 2013. 340,000 tested, 1.9% active; active means well fitted falling curve with a large enough effect; inconclusive means small, poorly fitted or top-dose-only effect; inactive means no such curve, though single readings can be large or run the other way; further: potency means the concentration at half of the fitted maximal effect; the source files actives as falling curves though it sought activators and does not explain the sign; nearly all actives have a fitted effect of over 65% in size
Target sequence (P80244 whole entry, looked up): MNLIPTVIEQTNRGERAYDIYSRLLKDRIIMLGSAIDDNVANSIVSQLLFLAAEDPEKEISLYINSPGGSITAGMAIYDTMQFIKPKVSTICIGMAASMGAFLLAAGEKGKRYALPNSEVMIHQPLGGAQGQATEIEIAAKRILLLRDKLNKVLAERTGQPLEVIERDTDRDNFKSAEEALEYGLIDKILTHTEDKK
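Buffer: 100 mM Tris/HCl pH8, 100 mM KCl, 0.05% low protease BSA, 2.5% glycerol, 0.01% Tween-20. ClpP 10 microg/mL final; 20 min RT; delta FRET normalized to ADEP and DMSO controls.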
IL1B secr inh = inhibitors of inflammasome signaling (IL-1 beta secretion) | THP-1 LPS/ATP IL-1B secretion, AlphaLISA, 16 h; active compounds read low | activity change, % at 57.5 µM | 360,000 tested, 4.7% active | AID 743279; in the data active means activity change below about -50%; inconclusive means mostly about -30% to -49%; further: on the % scale 0 is the no-effect control and ±100 the full control effect
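Secreted IL-1B measured by AlphaLISA bead assay after 16 h compound exposure of THP-1 cells; compounds (final up to 57.5 uM) added 1 h before LPS (250 ng/mL) and ATP (1.25 mM) stimulation; lower signal means less secretion.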
TDP1 cell CPT = growth inhibition of DT40 Tdp1-/-;hTDP1 cells with camptothecin (screen for TDP1 inhibitors); chicken DT40 Tdp1-/-;hTDP1 cells + 20 nM CPT, ATP luminescence, 48 h; Potency, µM (highest dose often 46.2 µM), for inactives: at the top dose activity change, negative = growth inhibition, hits mostly inhibitors; 420,000 tested, 12% active; further: potency means the concentration at half of the fitted maximal effect; on the % scale 0 is the no-effect control and ±100 the full control effect; nearly all actives have a fitted effect of over 55% in size
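Chicken DT40 Tdp1-/- cells stably complemented with human TDP1 were seeded at 400 cells/well in medium containing 20 nM camptothecin, exposed to pin-transferred compounds, and grown at 37 °C for at least 48 hr. Viability was read as ATP luminescence.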
Starred values were filed as active, the others as inactive; i = inactive; u = inconclusive; x = not tested or not shown. An excerpt weighted towards active compounds, which were near 21% of everything screened. Unless noted, the call rests on the fitted dose curve; in most records, active means well fitted inhibition curve with a large enough effect; inconclusive means small, poorly fitted or top-dose-only effect; inactive means flat fitted curve, though single readings scatter.

SMILES	D3 antag	TDP1 cell noCPT	DRD3 agonist	ClpP mod	IL1B secr inh	TDP1 cell CPT
NC(=O)NC(=O)C(Nc1ccc(N2CCCCC2)cc1)c1ccccc1 (centres undefined)	7	-26%	-4	x	-7	-21%
COCCNC(=S)Nc1ccccc1Cc1ccccc1	-4	14%	4	1%	0	2%
Cc1ccc(S(=O)(=O)c2nnn3c2nc(NCc2ccc4c(c2)OCO4)c2sccc23)cc1C	x	23µM*	6	20µM*	x	u
N#C/C(=C\c1cc([N+](=O)[O-])c(N2CCOCC2)cc1N1CCOCC1)c1nc2ccccc2[nH]1	-79*	23µM*	-2	-2%	u	u
CN(C)C(=O)c1cccc(-c2cnc3c(NC=O)cc(-c4cccc(F)c4)cn23)c1	-19	15µM*	0	u	2	21µM*
O=C(C1=C(O)C(=O)N(Cc2cccnc2)C1c1ccccn1)c1cccs1 (centres undefined)	-13	8%	-5	x	8	-13%
Cc1cccc(-c2noc(CCC(=O)Nc3ccccc3)n2)c1	-19	u	-6	0%	12	u
COc1ccc(N2C(=O)C(CN3CCCCC3)C2c2ccccc2)cc1 (centres undefined)	-14	13µM*	-19	-1%	16	u
COc1ccc(C(C)(O)c2nc(-c3ccc(F)cc3OC)cs2)cc1 (centres undefined)	0	10µM*	-7	-2%	46	8.2µM*
CCC(C)NC(=O)c1ccc2nc(Cc3ccccc3)oc2c1 (centres undefined)	x	15µM*	-15	-1%	x	u
Cc1ccc(C(=O)NCc2ccc3c(c2)CCN3C(=O)c2ccc(C)cc2)cc1	x	18µM*	3	0%	x	21µM*
Cc1cc(C(=O)N2CCC2(C)C(=O)Nc2cccc3ccccc23)nn1C (centres undefined)	13	u	4	4%	-21	u
CCOC(=O)c1[nH]c2ccc(OC)cc2c1NC(=S)N1CCN(c2ccccn2)CC1	11	-3%	3	3%	13	-6%
O=[N+]([O-])c1cc(S(=O)(=O)N2CCCC2)ccc1NCCc1ccccc1	-3	u	-1	-17%	28	u
CC(=O)NC1CC(=O)N(c2ccc3c(c2)OCCO3)C1 (centres undefined)	x	-11%	-8	1%	x	-1%
CC(=O)c1ccccc1OCCCOc1cccc2cccnc12	16	23µM*	5	-5%	15	23µM*
Clc1ccc(CN2C3=NCCCN3c3ccccc32)c(Cl)c1	1	u	-12	2%	-73*	u
CCOC(=O)c1c(NC(=O)c2ccc(C)cc2)sc2c1CC(C)(C)OC2	33	18µM*	-8	25µM*	-16	u
CCN(c1ccccc1)c1ncnc2c1cnn2-c1ccc(OC)cc1	x	5.2µM*	11	u	x	8.2µM*
N#Cc1ccc(C(=O)OCC(=O)Nc2cccnc2Cl)cc1	3	-11%	2	2%	23	-20%
COc1ccc(/C=N/n2c(COc3ccccc3)n[nH]c2=S)cc1OC	-12	-5%	-4	-1%	34	-4%
CC1=C(C)/C(=N\OS(=O)(=O)c2ccccc2)C=CC1=O	-89*	0.56µM*	-5	-1%	-121*	0.56µM*
O=C(NCc1ccccc1Cl)c1ccc(-n2cnc3cccnc32)cc1	x	x	-3	-4%	x	x
CC(=O)Nc1cc[n+](C(C)C(=O)c2ccccc2)cc1 (centres undefined)	u	-19%	-19	0%	47	u
COc1ccccc1Nc1nc(-c2cccnc2)cs1	-19	u	-4	-10%	-95*	u
SMILES	D3 antag	TDP1 cell noCPT	DRD3 agonist	ClpP mod	IL1B secr inh	TDP1 cell CPT
C=CCOc1ccc(/C=C/C(=O)OCc2csc(CC(=O)Nc3ccccc3C)n2)cc1	63	-2%	18	30%	5	3%
COc1cccc(C(C)(O)c2nc(-c3ccc(F)cc3OC)cs2)c1 (centres undefined)	0	u	-3	-2%	18	23µM*
CN(c1ccccc1)S(=O)(=O)c1ccc(C(=O)N2CCc3ccccc3C2)cc1	20	u	0	-1%	19	u
CCOc1ccccc1NC(=O)CSc1cn[nH]n1	-12	-6%	-3	x	-91*	-1%
Cc1ccc(CNC(=O)c2cnc(N3CCCCC3)c3ccccc23)cc1	x	16µM*	10	u	x	u
CC(C)(C)OC(=O)CNC(=O)c1[nH]cnc1C(=O)N[C@@H](CCCCNC(=O)OC(C)(C)C)C(=O)OC(C)(C)C	-22	u	-24	-1%	u	u
COCCN(C(=S)Nc1cc(C)cc(C)c1)C(C)c1cccs1 (centres undefined)	-9	u	2	-1%	-10	18µM*
CCN(c1ccccc1)S(=O)(=O)c1ccc(OC)c(NC(=O)CN(C)C)c1	-13	u	-5	-3%	1	u
CC1CCCCC1NC(=O)C1CCC(CNS(=O)(=O)c2ccccc2)CC1 (centres undefined)	20	-30%	3	-14%	38	7%
CC(=O)c1cccc(NC(=S)NCCc2ccc(F)cc2)c1	-19	u	-3	-27%	-10	-18%
Cc1cccc(NC(=O)CCCn2nc(C)c3c(C)n(-c4ccccc4)nc3c2=O)c1C	x	-28%	8	-2%	x	1%
CCc1ccccc1NC(=O)c1cc(S(=O)(=O)NCCc2ccc(OC)c(OC)c2)ccc1F	x	16µM*	1	0%	x	21µM*
Cc1ccc(-c2nc(CS(=O)(=O)CC(=O)NCCCN(Cc3ccccc3)C(C)C)c(C)o2)cc1	3	u	2	-9%	-4	u
CC(=O)NCCC(=O)N1CCc2c([nH]c3ccccc23)C1c1cccc(C)c1 (centres undefined)	7	-25%	0	x	10	-30%
Cc1c2cnn(CC(=O)N3CCCCC3)c(=O)c2c(C)n1Cc1ccc(Cl)cc1	x	23µM*	-4	-26%	x	23µM*
CCOC(=O)C(CC)n1cnc2c(cnn2-c2ccc(Cl)cc2)c1=O (centres undefined)	70	18µM*	4	-1%	15	u
